Results on nine compounds are retold here after PubChem BioAssay (NCI).

The panel holds about 83,000 compounds, 20% with a hit somewhere; the sample as a whole holds those more often.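 Activity criterion: percent growth below 10, measured after cells in 96-well plates were exposed to a single compound concentration for 48 hours.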 Values without a mark were called inactive. Active and inactive are the calls of the source.

Experiment in all cases: NCI-60 one-dose screen, 48 h (100 = growth as untreated, 0 = no growth, -100 = all killed)
The test system of one test is SK-MEL-2 melanoma. The following applies: 10 µM unless noted.
The next test relates to SN12C renal. The following applies: 10 µM unless noted.
The subject of the next test is UO-31 renal. The following applies: 10 µM unless noted.
Another test has as its system TK-10 renal. The following applies: 10 µM unless noted.
In the next test the test system is ACHN renal. The following applies: 10 µM unless noted.
Another test deals with CAKI-1 renal. The conditions noted are these: 10 µM unless noted.
A further test relates to A498 renal. The following applies: 10 µM unless noted.
The test system of another test is CCRF-CEM leukemia. The following applies: 10 µM unless noted.
The test system of the next test is MOLT-4 leukemia. The conditions noted are these: 10 µM unless noted.
The test system of another test is SR leukemia. The conditions noted are these: 10 µM unless noted.
The next test relates to RPMI-8226 leukemia. The conditions noted are these: 10 µM unless noted.
The test system of a further test is OVCAR-8 ovarian. The following applies: 10 µM unless noted.
A further test concerns OVCAR-5 ovarian. The following applies: 10 µM unless noted.
For a further test, the system named is OVCAR-4 ovarian. The conditions noted are these: 10 µM unless noted.
Another test has as its system SK-OV-3 ovarian. The following applies: 10 µM unless noted.
The next test deals with OVCAR-3 ovarian. The conditions noted are these: 10 µM unless noted.
A further test has as its system HS 578T breast. The following applies: 10 µM.
Another test has as its system IGROV1 ovarian. The conditions noted are these: 10 µM unless noted.
The next test concerns NCI/ADR-RES ovarian. The following applies: 10 µM unless noted.
The next test concerns EKVX NSCLC. The following applies: 10 µM unless noted.

Consider `Cc1ccc(Nc2nc(NCCO)c3ccccc3n2)cc1C`, for which the growth in the test on SK-MEL-2 melanoma is 39.5%; in the test on SN12C renal, 21.5%; in the test on UO-31 renal, 24.6%; in the test on TK-10 renal it was 38.5%; in the test with ACHN renal, 33.1%; in the test on CAKI-1 renal it was 2.38% (active). The growth in the test with A498 renal is -11.9% (active); in the test on CCRF-CEM leukemia, 8.3% (active); in the test with MOLT-4 leukemia, 24.1%; with SR leukemia, 19%; in the test with RPMI-8226 leukemia it was 19.7%; with OVCAR-8 ovarian, 9.74% (active). In addition, the growth with OVCAR-5 ovarian is 25.6%; with OVCAR-4 ovarian, 50.6%; in the test on SK-OV-3 ovarian it was -0.684% (active); in the test on OVCAR-3 ovarian, -9.61% (active); with HS 578T breast it was 36.1%.

As to `CC(CN1CCN(CCOCCO)CC1)CN1c2ccccc2Sc2ccc(Cl)cc21` (stereo unspecified), the growth in the test on SK-MEL-2 melanoma was 80.7%; in the test on SN12C renal, 69.9%; in the test on UO-31 renal, 50.1%; in the test on TK-10 renal, 74.4%; in the test on ACHN renal, 69.4%; in the test on CAKI-1 renal, 69.4%. The growth was 43.9% in the test on A498 renal; 63.2% in the test on CCRF-CEM leukemia; 28.5% in the test with MOLT-4 leukemia; -2.53% (active) in the test with SR leukemia; 60% with RPMI-8226 leukemia; 97.2% in the test with OVCAR-8 ovarian. Further, the growth with OVCAR-5 ovarian was 71.7%; with OVCAR-4 ovarian, 75.7%; in the test on SK-OV-3 ovarian, 90.4%; in the test on IGROV1 ovarian it was 60.1%; in the test with OVCAR-3 ovarian it was 67%; in the test on HS 578T breast it was 60.6%. Moreover, in the test with NCI/ADR-RES ovarian, the growth was 68.7%.

For `Fc1ccc(-c2nnc(N3CCOCC3)c3ccccc23)cc1`, the growth in the test with SK-MEL-2 melanoma was 111%; with EKVX NSCLC it was 69.5%; with SN12C renal, 95%; in the test with UO-31 renal, 85.6%; in the test on ACHN renal it was 103%; in the test on CCRF-CEM leukemia, 124%. The growth in the test on MOLT-4 leukemia is 243%; in the test with RPMI-8226 leukemia, 111%; in the test on OVCAR-8 ovarian, 111%; in the test with OVCAR-5 ovarian, 108%; with OVCAR-4 ovarian, 112%; in the test on SK-OV-3 ovarian, 109%. In addition, the growth with IGROV1 ovarian is 104%; in the test with OVCAR-3 ovarian, 109%; in the test on HS 578T breast, 114%; in the test on NCI/ADR-RES ovarian, 109%.

With `O=C(NCCNC(=O)c1cc(S(=O)(=O)NCCc2ccccc2)c(O)c(O)c1O)c1cc(S(=O)(=O)NCCc2ccccc2)c(O)c(O)c1O`, the growth was 63% in the test with SK-MEL-2 melanoma; 49.9% with EKVX NSCLC; 52.3% in the test on SN12C renal; 46.5% with UO-31 renal; 68.6% in the test with ACHN renal; 45% with CCRF-CEM leukemia. In addition, the growth in the test with MOLT-4 leukemia was 56.6%; in the test with RPMI-8226 leukemia, 79.5%; in the test with OVCAR-8 ovarian it was 40.2%; in the test with OVCAR-4 ovarian it was 62.3%; in the test on SK-OV-3 ovarian, 33.1%; with IGROV1 ovarian, 31.5%. For the same compound, the results for the growth in the test on OVCAR-3 ovarian, in the test with HS 578T breast and in the test on NCI/ADR-RES ovarian were 19.7%, 52.2% and 76.1%, respectively.

Turning to `O=C(Nc1ccc(OS(=O)(=O)c2ccc(F)cc2)cc1)C12CC3CC(CC(C3)C1)C2`, the growth in the test on SK-MEL-2 melanoma was 86%; in the test on SN12C renal it was 77.3%; in the test on UO-31 renal it was 83.8%; in the test on TK-10 renal, 87.5%; in the test on ACHN renal, 76.5%; in the test on CAKI-1 renal, 79.2%. Also, the growth is 40.4% with A498 renal; 52.1% with CCRF-CEM leukemia; 33.3% in the test with MOLT-4 leukemia; 36.3% in the test on SR leukemia; 12.3% in the test with RPMI-8226 leukemia; 72.4% with OVCAR-8 ovarian. Moreover, the growth in the test with OVCAR-5 ovarian was 100%; in the test with OVCAR-4 ovarian it was 54.4%; with SK-OV-3 ovarian it was 74.9%; in the test on IGROV1 ovarian it was 90.2%; in the test on OVCAR-3 ovarian it was 78.2%; with HS 578T breast, 75.8%. The growth in the test on NCI/ADR-RES ovarian is 60.2%.

Regarding `O=C1C2=C(C(=O)c3c(O)ccc(O)c31)N(c1ccc(N3CCOCC3)nc1)Cc1ccccc1O2`, the growth with SK-MEL-2 melanoma is -42.1% (active); in the test on EKVX NSCLC, -9.79% (active); with SN12C renal, -85.2% (active); in the test on UO-31 renal, -100% (active); with ACHN renal, -100% (active); in the test with A498 renal, -50.1% (active). For the same compound, the growth is -10.1% (active) in the test on CCRF-CEM leukemia; -24.4% (active) with MOLT-4 leukemia; -20.6% (active) with RPMI-8226 leukemia; -10.6% (active) in the test with OVCAR-8 ovarian; -45.2% (active) in the test with OVCAR-5 ovarian; -97.8% (active) in the test on OVCAR-4 ovarian. In addition, the growth in the test with SK-OV-3 ovarian is 15.2%; with IGROV1 ovarian it was -70.5% (active); in the test on OVCAR-3 ovarian it was -97.3% (active); in the test on HS 578T breast, 27.5%; in the test on NCI/ADR-RES ovarian it was 5.43% (active).

As to `COC1CC(N)C2OC(c3ccccc3)OCC2O1` (stereo unspecified), the growth was 114% in the test on SK-MEL-2 melanoma; 99.3% in the test on SN12C renal; 97.6% in the test with UO-31 renal; 101% in the test with TK-10 renal; 99.3% in the test with ACHN renal; 96.8% in the test on CAKI-1 renal. Further, the growth was 111% with A498 renal; 93.3% in the test on CCRF-CEM leukemia; 100% in the test with MOLT-4 leukemia; 98% with SR leukemia; 92.8% in the test on RPMI-8226 leukemia; 98.4% in the test on OVCAR-8 ovarian. The growth in the test with OVCAR-5 ovarian was 94.4%; in the test on OVCAR-4 ovarian it was 97.5%; with SK-OV-3 ovarian, 115%; in the test on IGROV1 ovarian, 110%; in the test on OVCAR-3 ovarian it was 111%; in the test with HS 578T breast, 96.6%.

As to `CC(C)N=C1CCCC1C(=S)SSC(=S)C1CCCC1=NC(C)C` (stereo unspecified), the growth with SK-MEL-2 melanoma is 94.7%; in the test on SN12C renal, 58.1%; in the test with UO-31 renal it was 54.3%; in the test with TK-10 renal it was 109%; in the test with ACHN renal, 68.4%; in the test on CAKI-1 renal, 39.3%. For the same compound, the growth with A498 renal is 83.4%; with CCRF-CEM leukemia, 22.9%; with MOLT-4 leukemia it was 61.2%; in the test with SR leukemia it was 47.7%; in the test with RPMI-8226 leukemia, 59.5%; with OVCAR-8 ovarian it was 61.7%. In addition, the growth in the test on OVCAR-5 ovarian is 93.9%; in the test on OVCAR-4 ovarian it was 53.8%; in the test with SK-OV-3 ovarian, 110%; in the test on IGROV1 ovarian it was 52.8%; in the test on OVCAR-3 ovarian it was 44.8%; in the test on HS 578T breast, 75.9%.

As to `O=C(CN1CCN(c2ccccc2)CC1)N1CCN(c2nnc(-c3ccc(Cl)cc3)c(-c3ccc(Cl)cc3)n2)CC1`, the growth was 71.9% in the test with SK-MEL-2 melanoma; 35% in the test with EKVX NSCLC; 62.7% in the test on SN12C renal; 53.6% in the test on ACHN renal; 62.6% in the test with A498 renal; 29.4% with CCRF-CEM leukemia. Moreover, the growth with MOLT-4 leukemia is 2% (active); with SR leukemia, 23.1%; in the test with RPMI-8226 leukemia it was -39.6% (active); in the test with OVCAR-8 ovarian, 68%; with OVCAR-5 ovarian, 111%; in the test on OVCAR-4 ovarian, 45.5%. Further, the growth was 103% with SK-OV-3 ovarian; 50.7% in the test with IGROV1 ovarian; 64.3% in the test on OVCAR-3 ovarian; 77.5% in the test on HS 578T breast; 60.4% in the test on NCI/ADR-RES ovarian.
